Measured values: PubChem BioAssay AID1159580 (chemical genetic matrix, 2015)
About 2,000 (36%) of roughly 5,500 compounds were called active. Another 18% or so got no clear call; they are omitted. Rule as the data show it: active = normalized growth mostly below about 0.91 (no sharp cut-off); inconclusive = no clear call, values can overlap the other calls; inactive = mostly above about 0.92. The list shows a part of the results.

Test: chemical genetic growth profiling, strain panel (AID 1159580);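 also: tested at 20 µM; growth read once vehicle control cultures reached saturation at 30 °C; 1 = growth at the plate median or of vehicle wells; lower values mean less growth of the strain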
Details: growth OD

Measured: normalized growth

CC12CCC3C(CC3(C)C)C(C)(CCC1=O)O2 (configuration not stated)
inactive: S. cerevisiae deletion strains, locus YJR043C, strain POL32, active compounds read low 1.01 | S. cerevisiae deletion strains, locus YJR066W, strain TOR1, active compounds read low 0.988 | S. cerevisiae deletion strains, locus YKL009W, strain mrt4, active compounds read low 1.03 | S. cerevisiae deletion strains, locus YKL068W, active compounds read low 1.01 | S. cerevisiae deletion strains, locus YKL085W, strain MDH1 (second series), active compounds read low 1.01 | S. cerevisiae deletion strains, locus YKL085W, strain MDH1, active compounds read low 1.01 | S. cerevisiae deletion strains, locus YKL160W, strain elf1, active compounds read low 1.03 | S. cerevisiae deletion strains, locus YKL190W, strain CNB1, active compounds read low 1.01 | S. cerevisiae deletion strains, locus YKR001C, strain vps1, active compounds read low 1.03 | S. cerevisiae deletion strains, locus YKR026C, strain gcn3, active compounds read low 0.994 | S. cerevisiae deletion strains, locus YKR091W, strain srl3, active compounds read low 0.992 | S. cerevisiae deletion strains, locus YLL001W, strain dnm1, active compounds read low 1.01 | S. cerevisiae deletion strains, locus YLL026W, active compounds read low 0.997 | S. cerevisiae deletion strains, locus YLL041C, strain sdh2, active compounds read low 0.992 | S. cerevisiae deletion strains, locus YLR027C, strain aat2, active compounds read low 1.01 | S. cerevisiae deletion strains, locus YLR039C, strain RIC1, active compounds read low 1.08 | S. cerevisiae deletion strains, locus YLR058C, strain SHM2, active compounds read low 1.02 | S. cerevisiae deletion strains, locus YLR102C, strain apc9, active compounds read low 1.01 | S. cerevisiae deletion strains, locus YLR113W, strain HOG1, active compounds read low 1.04 | S. cerevisiae deletion strains, locus YLR221C, strain rsa3, active compounds read low 1 | S. cerevisiae deletion strains, locus YLR258W, strain gsy2, active compounds read low 0.99 | S. cerevisiae deletion strains, locus YLR262C, strain YPT6 (second series), active compounds read low 0.992 | S. cerevisiae deletion strains, locus YLR268W, strain sec22, active compounds read low 1.03 | S. cerevisiae deletion strains, locus YLR320W, strain mms22, active compounds read low 0.992 | S. cerevisiae deletion strains, locus YLR330W, strain CHS5, active compounds read low 1.02 | S. cerevisiae deletion strains, locus YLR342W, strain FKS1, active compounds read low 0.992 | S. cerevisiae deletion strains, locus YLR357W, strain rsc2, active compounds read low 1.01 | S. cerevisiae deletion strains, locus YLR370C, strain arc18, active compounds read low 1.03 | S. cerevisiae deletion strains, locus YLR371W, strain rom2, active compounds read low 0.982 | S. cerevisiae deletion strains, locus YLR384C, strain iki3, active compounds read low 1 | S. cerevisiae deletion strains, locus YLR418C, strain cdc73, active compounds read low 1.07 | S. cerevisiae deletion strains, locus YML016C, strain PPZ1, active compounds read low 1.01 | S. cerevisiae deletion strains, locus YML032C, strain rad52, active compounds read low 1.02 | S. cerevisiae deletion strains, locus YML120C, strain ndi1, active compounds read low 1 | S. cerevisiae deletion strains, locus YML124C, strain tub3, active compounds read low 1.02 | S. cerevisiae deletion strains, locus YMR058W, strain fet3, active compounds read low 1.02 | S. cerevisiae deletion strains, locus YMR078C, strain ctf18, active compounds read low 1.01 | S. cerevisiae deletion strains, locus YMR125W, strain sto1, active compounds read low 1.02 | S. cerevisiae deletion strains, locus YMR129W, active compounds read low 0.987 | S. cerevisiae deletion strains, locus YMR205C, strain PFK2, active compounds read low 1.01 | S. cerevisiae deletion strains, locus YMR223W, strain ubp8, active compounds read low 1.03 | S. cerevisiae deletion strains, locus YMR231W, strain pep5, active compounds read low 1.01 | S. cerevisiae deletion strains, locus YMR307W, strain GAS1, active compounds read low 1.02 | S. cerevisiae deletion strains, locus YNL067W, strain RPL9B, active compounds read low 1.03 | S. cerevisiae deletion strains, locus YNL071W, strain lat1, active compounds read low 0.999 | S. cerevisiae deletion strains, locus YNL183C, strain NPR1, active compounds read low 0.999 | S. cerevisiae deletion strains, locus YNL209W, strain ssb2, active compounds read low 0.996 | S. cerevisiae deletion strains, locus YNL233W, strain BNI4, active compounds read low 1.04 | S. cerevisiae deletion strains, locus YNL248C, strain rpa49, active compounds read low 1.04 | S. cerevisiae deletion strains, locus YNL250W, strain rad50, active compounds read low 1.05 | S. cerevisiae deletion strains, locus YNL271C, strain bni1, active compounds read low 1.02 | S. cerevisiae deletion strains, locus YNL298W, strain CLA4, active compounds read low 1.02 | S. cerevisiae deletion strains, locus YNL307C, strain MCK1, active compounds read low 1.03 | S. cerevisiae deletion strains, locus YNL322C, strain KRE1 (second series), active compounds read low 0.985 | S. cerevisiae deletion strains, locus YNL322C, strain KRE1, active compounds read low 1.01 | S. cerevisiae deletion strains, locus YNR049C, strain mso1, active compounds read low 0.999 | S. cerevisiae deletion strains, locus YNR052C, strain pop2, active compounds read low 1.04 | S. cerevisiae deletion strains, locus YOL006C, strain TOP1, active compounds read low 1.08 | S. cerevisiae deletion strains, locus YOL012C, strain htz1 0.815 | S. cerevisiae deletion strains, locus YOL147C, strain pex11, active compounds read low 0.996 | S. cerevisiae deletion strains, locus YOR001W, strain rrp6, active compounds read low 0.95 | S. cerevisiae deletion strains, locus YOR061W, strain CKA2, active compounds read low 1.01 | S. cerevisiae deletion strains, locus YOR069W, strain VPS5, active compounds read low 1.02 | S. cerevisiae deletion strains, locus YOR070C, strain gyp1, active compounds read low 1.03 | S. cerevisiae deletion strains, locus YOR080W, strain dia2, active compounds read low 0.989 | S. cerevisiae deletion strains, locus YOR083W, strain WHI5, active compounds read low 1.03 | S. cerevisiae deletion strains, locus YOR106W, strain vam3, active compounds read low 0.998 | S. cerevisiae deletion strains, locus YOR136W, strain idh2, active compounds read low 1.01 | S. cerevisiae deletion strains, locus YOR144C, strain elg1, active compounds read low 1.02 | S. cerevisiae deletion strains, locus YOR184W, strain ser1, active compounds read low 0.997 | S. cerevisiae deletion strains, locus YOR231W, strain MKK1, active compounds read low 1.05 | S. cerevisiae deletion strains, locus YOR265W, strain rbl2, active compounds read low 1.02 | S. cerevisiae deletion strains, locus YOR270C, strain vph1, active compounds read low 1.1 | S. cerevisiae deletion strains, locus YOR290C, strain snf2, active compounds read low 0.975 | S. cerevisiae deletion strains, locus YOR316C, strain cot1, active compounds read low 1.02 | S. cerevisiae deletion strains, locus YPL051W, strain arl3, active compounds read low 1 | S. cerevisiae deletion strains, locus YPL055C, strain LGE1, active compounds read low 1.04 | S. cerevisiae deletion strains, locus YPL078C, strain atp4, active compounds read low 1.02 | S. cerevisiae deletion strains, locus YPL106C, strain sse1, active compounds read low 1.01 | S. cerevisiae deletion strains, locus YPL240C, strain hsp82, active compounds read low 0.994 | S. cerevisiae deletion strains, locus YPL256C, strain CLN2, active compounds read low 1.06 | S. cerevisiae deletion strains, locus YPR119W, strain clb2, active compounds read low 1.02 | S. cerevisiae deletion strains, locus YPR141C, strain kar3, active compounds read low 1.01 | S. cerevisiae deletion strains, locus YPR163C, strain tif3, active compounds read low 1.03 | S. cerevisiae deletion strains, locus YPR167C, strain met16, active compounds read low 1.02 | S. cerevisiae deletion strains, strain wtn01, active compounds read low 1.01 | S. cerevisiae strains, strain wild type, active compounds read low 1.03
